The values below come from PubChem BioAssay (Tox21).

The target in assay [1] is Thyrotropin-releasing hormone receptor (Homo sapiens) (UniProt P34981). As to the kind of experiment: qHTS assay to identify small molecule agonists of the thyrotropin-releasing hormone receptor (TRHR) signaling pathway (AID 1346891; calls by dose curve; further: series mostly up to about 58 µM). Put shortly:
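HEK293 cells expressing TRHR plated 18 h at 37 C/5% CO2, calcium dye-loaded 2 h at 37 C, then compound added (agonist mode); kinetic calcium fluorescence read 3 min at 1 s intervals; 15 concentrations in triplicate.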
On the technique in general: qHTS replaces the single test concentration by a dilution series.

Assay [2] is described as follows: Human pregnane X receptor (PXR) small molecule agonists, qHTS cell viability counter screen (AID 1346977). Further: nearly all actives have a fitted effect of over 50% in size. The essentials: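 PXR-Luc HepG2 cells (2,000/well, 5% charcoal-stripped FBS) preincubated 5 hr, then exposed to compounds 24 hr at 37 C. Viability read in the same wells by CellTiter-Fluor fluorescence, reagent added at 23 hr, 1 hr incubation.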
Assay [3] in a line: Caspase-3/7 induction in HepG2 cells by small molecules, qHTS assay (AID 1346978). Further: nearly all actives have a fitted effect of over 15% in size. Put shortly:
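Wild-type HepG2 cells, 2,000/well, settled 5 hr at 37 C and 5% CO2, then compound-treated for 17 hr; caspase-3/7 activity read by luminescent Caspase-Glo 3/7 after 30 min at room temperature.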

The nature of assay [4]: Caspase-3/7 induction in CHO-K1 cells by small molecules, qHTS cell viability counter screen (AID 1346979). Further: nearly all actives have a fitted effect of over 35% in size. Further: potency means the concentration at half of the fitted maximal effect. The essentials: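 Wild-type CHO-K1 cells (1,500/well) treated with compound after 5 h plating; after 16 h at 37C, viability read as CellTiter-Fluor fluorescence following 1 h reagent incubation, in the same wells as the caspase read.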
Assay [5] in a line: Caspase-3/7 induction in CHO-K1 cells by small molecules, qHTS assay (AID 1346980). Further: nearly all actives have a fitted effect of over 15% in size. Put shortly:
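Wild-type CHO-K1 cells exposed to compounds for 17hr at 37 C, 5% CO2. Caspase-3/7 activity then measured by Caspase-Glo 3/7 luminescence after 30min at room temperature.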

Assay [6] in a line: Caspase-3/7 induction in HepG2 cells by small molecules, qHTS cell viability counter screen (AID 1346981). Further: nearly all actives have a fitted effect of over 30% in size. Further: potency means the concentration at half of the fitted maximal effect. The essentials:
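In this quantitative HTS counter screen, compounds delivered in DMSO were left on unmodified HepG2 cells for 16 hr at 37 C. Viability was then determined fluorometrically with CellTiter-Fluor, in parallel with caspase-3/7 induction in the same wells.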

In assay [7] the target is Nuclear receptor subfamily 1 group I member 2 (Homo sapiens) (UniProt O75469). Briefly: Human pregnane X receptor (PXR) small molecule agonists, qHTS assay (AID 1346982). Further: nearly all actives have a fitted effect of over 35% in size. Further: potency means the concentration at half of the fitted maximal effect. The essentials: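 Reporter HepG2 cells expressing PXR-Luc are cultured in charcoal-stripped FBS (5%), treated with compounds for 24 hr at 37 C, and assayed by ONE-Glo luminescence after 30 min at room temperature.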

Structures are written as SMILES. Where “and” joins values, the source holds several entries; their conditions need not be identical. Identical values can stand only once. Inconclusive results are not listed. Some compounds were tested as several samples or in several runs, with calls that do not always agree. Calls of active or inactive are those of the source. Unless noted, the call rests on the fitted dose curve; in most records, active means well fitted curve in the direction sought with a large enough effect in the repeat runs; inconclusive means weak or mixed curves; inactive means no such curve, though single readings can be large; an effect the other way counts as inactive or inconclusive.

Nuclear receptor subfamily 1 group I member 2 (Homo sapiens), sequence (O75469 whole entry, looked up): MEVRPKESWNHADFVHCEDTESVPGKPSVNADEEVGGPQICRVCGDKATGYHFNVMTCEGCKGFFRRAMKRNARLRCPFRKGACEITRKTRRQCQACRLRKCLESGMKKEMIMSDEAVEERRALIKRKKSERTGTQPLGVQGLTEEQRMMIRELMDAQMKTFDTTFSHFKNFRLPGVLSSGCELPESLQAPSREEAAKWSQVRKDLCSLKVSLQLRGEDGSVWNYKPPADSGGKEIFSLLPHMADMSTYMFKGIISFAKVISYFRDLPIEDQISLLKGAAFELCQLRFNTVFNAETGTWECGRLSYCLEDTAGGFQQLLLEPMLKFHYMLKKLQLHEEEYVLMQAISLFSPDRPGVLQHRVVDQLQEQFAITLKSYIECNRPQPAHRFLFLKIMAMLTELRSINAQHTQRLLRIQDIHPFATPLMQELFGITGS
Thyrotropin-releasing hormone receptor (Homo sapiens), sequence (P34981 whole entry, looked up): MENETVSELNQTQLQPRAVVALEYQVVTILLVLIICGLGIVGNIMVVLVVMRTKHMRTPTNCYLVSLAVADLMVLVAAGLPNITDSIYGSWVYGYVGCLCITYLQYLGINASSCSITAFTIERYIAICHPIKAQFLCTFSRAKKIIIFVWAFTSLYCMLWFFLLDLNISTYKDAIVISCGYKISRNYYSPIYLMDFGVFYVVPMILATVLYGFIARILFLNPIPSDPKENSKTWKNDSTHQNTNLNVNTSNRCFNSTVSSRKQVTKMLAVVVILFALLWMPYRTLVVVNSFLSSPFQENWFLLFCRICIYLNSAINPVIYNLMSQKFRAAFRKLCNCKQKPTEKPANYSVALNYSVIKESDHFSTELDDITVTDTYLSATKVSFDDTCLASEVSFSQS

On to `CCOC(=O)CC(SP(=O)(OC)OC)C(=O)OCC` (stereo unspecified), for which the call in assay [1], in assay [3] and in assay [5] was inactive. The Potency result in assay [2], in assay [4], in assay [6] and in assay [7] was “inactive” in each case.

As to `Cl[C@H]1OCCO[C@@H]1Cl`, the molecule was called inactive in assay [1], in assay [3] and in assay [5]. In addition, the Potency result in assay [2], in assay [4], in assay [6] and in assay [7] was “inactive” in each case.

On to `CC(C)c1cccc(C(C)C)c1O`, for which the call in assay [1], in assay [3] and in assay [5] was inactive. Further, the Potency result in assay [2], in assay [4] and in assay [6] was “inactive” each time.

In the case of `CCCOC(=O)c1ccccc1C(=O)OCCC`, the result in assay [1], in assay [3] and in assay [5] was inactive. Also, the Potency entry in assay [2], in assay [4], in assay [6] and in assay [7] was “inactive” each time.

With `O=S(=O)(O)OOS(=O)(=O)O`, the molecule was classed as inactive in assay [1], in assay [3] and in assay [5]. Also, the Potency result in assay [2], in assay [4], in assay [6] and in assay [7] was “inactive” in each case.

As to `COS(=O)(=O)OC`, the molecule was classed as inactive in assay [1], in assay [3] and in assay [5]. The Potency result in assay [2], in assay [4], in assay [6] and in assay [7] was “inactive” each time.

Consider `N#Cc1ccccn1`, for which the result in assay [1], in assay [3] and in assay [5] was inactive. The Potency result in assay [2], in assay [4], in assay [6] and in assay [7] was “inactive” in each case.

Turning to `CSc1nnc(C(C)(C)C)c(=O)n1N`, the call in assay [1], in assay [3] and in assay [5] was inactive. The Potency result in assay [2], in assay [4], in assay [6] and in assay [7] was “inactive” throughout.

Take `Cc1ccc(O)c(C)c1`: the outcome in assay [1], in assay [3] and in assay [5] was inactive. Further, the Potency entry in assay [2], in assay [4], in assay [6] and in assay [7] was “inactive” each time.

Take `CN(C)C(=O)Nc1cccc(C(F)(F)F)c1`: the call in assay [1], in assay [3] and in assay [5] was inactive. Moreover, the Potency result in assay [2], in assay [4], in assay [6] and in assay [7] was “inactive” throughout.

As to `O=P1(NCCCl)OCCCN1CCCl` (stereo unspecified), the molecule was classed as inactive in assay [1], in assay [3] and in assay [5]. Also, the Potency result in assay [2], in assay [4] and in assay [6] was “inactive” each time.

Turning to `C=CC#N`, the call in assay [1], in assay [3] and in assay [5] was inactive. Moreover, the Potency result in assay [2], in assay [4], in assay [6] and in assay [7] was “inactive” in each case.

With `N#CN=C(N)N`, the outcome in assay [1], in assay [3] and in assay [5] was inactive. Besides, the Potency entry in assay [2], in assay [4], in assay [6] and in assay [7] was “inactive” in each case.

Take `FC(F)(F)c1ccc(Cl)cc1`: the outcome in assay [1], in assay [3] and in assay [5] was inactive. In addition, the Potency result in assay [2], in assay [4], in assay [6] and in assay [7] was “inactive” each time.

Turning to `N#Cc1cccc(C#N)c1`, the molecule was called inactive in assay [1], in assay [3] and in assay [5]. Besides, the Potency result in assay [2], in assay [4], in assay [6] and in assay [7] was “inactive” in each case.

As for `O=[N+]([O-])c1ccc(Cl)cc1`, the molecule was classed as inactive in assay [1], in assay [3] and in assay [5]. For the same molecule, the Potency entry in assay [2], in assay [6] and in assay [7] was “inactive” throughout. In assay [4], the Potency was 48.2 µM (active) and inactive.

As to `COc1cc(-c2ccc(N)c(OC)c2)ccc1N`, the molecule was called inactive in assay [1], in assay [3] and in assay [5]. Moreover, the Potency entry in assay [2] was “inactive”. Besides, the Potency entry in assay [4] was “inactive and 58.3 µM (active)”; in assay [6], “inactive and 46.3 µM (active)”.

As to `Cc1cccc(N)c1C`, the molecule was called inactive in assay [1], in assay [3] and in assay [5]. The Potency entry in assay [2], in assay [4] and in assay [6] was “inactive” each time. Moreover, the Potency in assay [7] was 61.1 µM (active).

For `CN(C)CCC#N`, the result in assay [1], in assay [3] and in assay [5] was inactive. Besides, the Potency entry in assay [2], in assay [4], in assay [6] and in assay [7] was “inactive” each time.

For `Nc1cc(Cl)cc(Cl)c1`, the outcome in assay [1], in assay [3] and in assay [5] was inactive. Moreover, the Potency result in assay [2], in assay [4], in assay [6] and in assay [7] was “inactive” in each case.

Regarding `OCc1ccco1`, the molecule was called inactive in assay [1], in assay [3] and in assay [5]. The Potency result in assay [2], in assay [4], in assay [6] and in assay [7] was “inactive” each time.

Turning to `O=C(O)c1cc(Oc2ccc(C(F)(F)F)cc2Cl)ccc1[N+](=O)[O-]`, the molecule was classed as inactive in assay [1], in assay [3] and in assay [5]. The Potency entry in assay [2], in assay [4] and in assay [6] was “inactive” throughout. The Potency entry in assay [7] was “inactive and 61.4 µM (active)”.

Take `Cc1ccc(N=C=O)cc1N=C=O`: the call in assay [1], in assay [3] and in assay [5] was inactive. In addition, the Potency result in assay [2], in assay [4] and in assay [6] was “inactive” in each case. Besides, in assay [7], the Potency is 60.9 µM (active) and inactive.

Consider `O=C(O)CCCc1ccc(N(CCCl)CCCl)cc1`, for which the outcome in assay [1], in assay [3] and in assay [5] was inactive. Further, the Potency result in assay [2] and in assay [7] was “inactive” each time. In addition, the Potency is 34.5 µM (active) and 21.7 µM (active) and 21.1 µM (active) in assay [4]; 54.7 µM (active) and inactive in assay [6].

In the case of `CN(C)C(=O)Cl`, the molecule was called inactive in assay [1], in assay [3] and in assay [5]. The Potency entry in assay [2], in assay [4], in assay [6] and in assay [7] was “inactive” each time.

On to `CC(C)(C)C(=O)CCl`, for which the outcome in assay [1], in assay [3] and in assay [5] was inactive. The Potency entry in assay [2], in assay [4], in assay [6] and in assay [7] was “inactive” throughout.

With `CCOc1ccc(N)cc1`, the call in assay [1], in assay [3] and in assay [5] was inactive. Also, the Potency result in assay [2], in assay [4], in assay [6] and in assay [7] was “inactive” each time.

On to `OCCCCO`, for which the molecule was called inactive in assay [1], in assay [3] and in assay [5]. Also, the Potency result in assay [2] and in assay [4] was “inactive” each time.

For the molecule `c1ccc2c(c1)CCCC2`, the molecule was classed as inactive in assay [1], in assay [3] and in assay [5]. In addition, the Potency result in assay [2], in assay [4], in assay [6] and in assay [7] was “inactive” in each case.

On to `CN(C)C(=O)C(c1ccccc1)c1ccccc1`, for which the result in assay [1], in assay [3] and in assay [5] was inactive. Besides, the Potency result in assay [2], in assay [4] and in assay [6] was “inactive” throughout. The Potency entry in assay [7] was “inactive and 19.3 µM (active)”.

Turning to `Cc1cccc(C)c1NC(=O)CN1CCCC1=O`, the molecule was classed as inactive in assay [1], in assay [3] and in assay [5]. Further, the Potency result in assay [2], in assay [4] and in assay [7] was “inactive” in each case.
